Bioassay records (PubChem BioAssay)
Rows were chosen to be rich in hits. Some 3% of all compounds tested hit in one or more screens of this group.
CF NFkB inh: inhibitors of cystic fibrosis induced NF-kB; KKLEB NF-kB-GFP reporter, PAF-induced, GFP fluorescence overnight; inhibition, % at 5 µM; actives 0.86% (n = 360,000); AID 588850;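 active = at least 50% inhibition at 5 µM, scaled per plate between neutral and stimulator controls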;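 note: PAF is a Pseudomonas aeruginosa culture filtrate used as stimulus; plate controls were PAF-stimulated DMSO wells for no effect and unstimulated DMSO wells for full effect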
LMP1 NFkB inh: inhibitors of Epstein-Barr LMP1-induced NF-kappaB reporter; inhibition, % at 12.5 µM; actives 0.69% (n = 350,000); LMP1-induced NF-kappaB luciferase reporter cells, luminescence; AID 504558; in the data active = inhibition above about 41%;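 note: 0% = neutral control wells and 100% = reference inhibitor control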
KKLEB cytotox: CF airway cell cytotoxicity counter-screen. KKLEB CF airway cells viability, ATPlite luminescence, overnight; hits give low values; cells stimulated with P. aeruginosa culture filtrate. actives 0.36% (n = 360,000). activity change (cytotoxicity), % at 5 µM;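 active = corrected activity change at or below -50% at 5 µM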
HIF-2a inh: HIF-2a inhibition. 786-0 RCC cells HIF-2a reporter, luciferase luminescence, overnight. inhibition, % at 18.8 µM. actives 0.72% (n = 360,000);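 active = inhibition of the luminescence signal of 40% or more relative to plate controls, in a single-dose primary screen at 18.75 µM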
MITF TRPM1 inh: reduces MITF-dependent TRPM1 promoter luciferase signal; SK-MEL-5 TRPM1 promoter luciferase, 24 h; inhibition, % at 12.5 µM; actives 0.83% (n = 330,000);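 active = mean inhibition across replicates of 60% or more, whatever share of single replicates reaches that level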
Peg3 prom inh-1: inhibitors of Peg3 promoter. HeLa PEG-Prom luciferase reporter, luminescence, overnight. inhibition, % at 20 µM. actives 1.7% (n = 360,000);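 active = inhibition of at least 50% at 20 µM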
Peg3 prom inh-2: Peg3 promoter inhibition confirmation | shares compounds with Peg3 prom inh-1 | HeLa PEG-Prom luciferase reporter, luminescence, overnight | inhibition, % at 20 µM | actives 84% (n = 1,300) | AID 602417;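 active = at 20 µM dose, 40% or more inhibition averaged across four replicates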
* = called active by the depositor; nt = not tested or not shown.

SMILES	CF NFkB inh	LMP1 NFkB inh	KKLEB cytotox	HIF-2a inh	MITF TRPM1 inh	Peg3 prom inh-1	Peg3 prom inh-2
O=C(Nc1ccc(Cl)cc1)Nc1ccccc1Sc1ncc([N+](=O)[O-])s1	21.1	-31.1	9.3	-181.6	52.7	-70.1	nt
Cc1ccc2nc3c(c(N)c2c1)CCN3C	-35.8	-0.6	8.7	-7.7	7.9	-21.4	nt
CCCCCCCCN1C(=O)[C@H](CC(=O)NCCC(C)C)C[C@@]2(C(=O)OC)CCCCC=C12	nt	nt	nt	13.2	nt	nt	nt
O=[N+]([O-])c1ccc(-c2nc(Nc3cccc(O)c3)c3ccccc3n2)cc1	-23.8	-15.8	-13.2	-40.0	-4.8	80.7*	90.7*
OCCN1CCN(C2CCC(c3ccc(F)cc3)c3ccc(F)cc32)CC1 (configuration not stated)	45.1	3.0	-35.1	-18.5	12.9	56.1*	72.6*
O=C1/C(=C/c2ccccc2)CCc2ccc(Cl)nc21	-3.7	5.8	4.0	12.0	36.1	76.4*	10.8
C[C@H](NC(=O)c1ccccc1)C(=O)OCC(=O)Nc1ccc(Cl)cn1	8.3	-5.6	7.5	4.2	nt	-13.3	nt
Cc1ccc(C(=O)Nc2c(C)n(C)n(-c3ccccc3)c2=O)cc1	-6.2	6.8	13.3	21.9	5.9	6.8	nt
CCOc1cc(CNCC(C)C)cc(Cl)c1OCc1ccccc1	8.1	-6.7	-3.2	7.0	-17.7	9.5	nt
CCS(=O)(=O)N1CCN(C(=O)c2ccc3nc(C)c(N(C)C(=O)CCc4ccccc4)n3c2)CC1	3.0	nt	1.1	2.0	nt	12.6	nt
CC(/C=C1\SC(=S)N(NC(=O)c2ccc(C)cc2)C1=O)=C\c1ccccc1	-13.8	4.8	-6.7	-5.6	11.2	-3.6	nt
Cc1ccc2sc(N(CCCN(C)C)C(=O)c3ccc(S(=O)(=O)N(C)C4CCCCC4)cc3)nc2c1C	35.9	-4.2	-16.6	-11.3	77.2*	104.1*	100.5*
COc1cc(OC)cc(-c2c(-c3cccs3)c3cc(-c4ccc(N(C)C)nc4)ccc3n2C)c1	16.8	-58.4	-9.8	8.5	-15.1	52.0*	24.6
CCCCN(C(=O)c1ccccc1Cl)C(CC(C)C)c1nc2ccccc2[nH]1 (configuration not stated)	-11.2	nt	0.0	10.1	nt	20.8	nt
CCC(=O)N1CCCC(C)(C(=O)Nc2nccc3cccnc23)C1 (configuration not stated)	-14.1	nt	3.9	13.7	nt	10.7	nt
CCN(CC)c1ccc2cc(C(=O)c3cccs3)c(=O)oc2c1	-55.4	nt	4.8	-327.8	nt	-295.9	nt
CSc1ccc(Cn2c(C)c(C(=O)NCc3cccs3)sc2=O)cc1	21.9	nt	-4.8	2.6	nt	18.1	nt
O=C(/C=C/c1ccccc1)Nc1cccc(C(=O)O)c1	-4.3	80.2*	2.9	87.2*	99.1*	85.3*	76.6*
CC(=O)N1c2ccc(S(=O)(=O)NCC3CCC(C(=O)Nc4ncccc4C)CC3)cc2CC1C (configuration not stated)	12.5	-0.9	-18.3	9.0	5.2	31.8	nt
Cn1cc(C(CC(=O)O)C(=O)O)c2ccccc21 (configuration not stated)	10.2	1.5	-9.8	20.8	12.9	11.6	nt
COC(=O)c1ccc2nc(-c3cccc(N)c3)cn2c1	-6.2	60.8*	-6.0	36.8	51.7	68.4*	11.1
CCn1cc(S(=O)(=O)c2ccccc2)c(=O)c2cc(F)c(N3CCN(C)CC3)cc21	7.0	-2.2	-6.8	11.4	4.9	3.8	nt
CC(C)(C)NC(=S)N/N=C/c1c(Cl)cccc1Cl	-3.8	-6.8	-2.2	-6.8	-16.1	5.8	nt
COc1cc(/C=C2\SC(=Nc3ccccc3OC)NC2=O)ccc1O	51.1*	1.4	-31.1	16.4	46.2	64.3*	67.9*
COC(=O)c1ccc(/C=C2\SC(=S)N(CCCC(=O)N3CCOCC3)C2=O)cc1	2.5	-6.5	-6.6	7.7	2.2	-2.5	nt
SMILES	CF NFkB inh	LMP1 NFkB inh	KKLEB cytotox	HIF-2a inh	MITF TRPM1 inh	Peg3 prom inh-1	Peg3 prom inh-2
CCOC(=O)/C=C/C(=O)OCC(=O)Nc1ccc(OC)c(Cl)c1	-10.8	-8.1	5.9	3.5	-3.3	13.3	nt
Cc1cccc(CN2C(=O)[C@H]3Cc4c([nH]c5ccccc45)C(C)(C)N3C2=O)c1	-10.6	-12.2	-0.6	23.7	19.0	59.7*	48.7*
CC1(C)Oc2cc3oc(-c4cc(O)cc(O)c4)cc3cc2CC1O (configuration not stated)	-6.9	19.5	-10.0	38.4	50.3	59.0*	65.5*
Cc1cc(Br)ccc1NC(=O)CNC(=O)Cn1ncc(Cl)c(Cl)c1=O	90.8*	83.1*	-51.0*	7.7	94.3*	111.1*	97.7*
COc1ccc2nc(Nc3nc(CSc4nnnn4-c4ccccc4)cc(=O)[nH]3)nc(C)c2c1	22.9	4.3	-46.5	4.7	22.8	73.7*	43.5*
CCCCC(=O)NC(c1ccc(N(CC)CC)cc1)c1ccc2cccnc2c1O (configuration not stated)	-6.9	81.9*	-10.9	7.4	58.4	59.2*	69.8*
CN(C)S(=O)(=O)c1cccc(NC(=O)COC(=O)c2ccc3ccccc3n2)c1	-25.5	-6.1	15.8	20.8	nt	12.2	nt
COc1ccccc1C(=O)Nc1nc2ccccc2s1	-19.9	85.3*	-94.9*	85.5*	80.7*	104.5*	94.7*
COc1ccccc1-c1ccc([C@@H]2C[C@H]3[C@@H](CN2)CON3C)cc1	19.1	-2.1	1.8	-36.1	nt	-58.6	nt
Cc1nn(C)c(C)c1NC(=O)CSc1nc(Cc2ccccc2)nc2c1cnn2-c1ccccc1	0.2	3.4	-6.0	1.4	-6.9	96.2*	0.5
CC(=O)Oc1ccccc1Cn1c(C)c(C(=O)N(C)Cc2ccc(F)cc2)sc1=O	9.2	nt	-14.3	9.2	nt	10.5	nt
COc1ccc(-c2cc(C(=O)N(C)CC(=O)Nc3ccccc3Br)c3ccccc3n2)cc1OC	21.0	17.3	-26.1	-0.5	-2.2	53.9*	27.1
COc1cccc(CN(C)C(=O)c2cc(-c3cccs3)nc3ccccc23)c1	-8.7	-0.1	-7.4	4.8	-11.6	60.8*	67.4*
CCCN(CCC)S(=O)(=O)c1ccc(Cl)c([N+](=O)[O-])c1	59.7*	1.8	-50.1*	34.5	17.0	94.3*	39.8
Cc1nc(N2CCN(c3ccccn3)CC2)c2c(C)c(C(=O)Nc3ccccc3F)sc2n1	47.4	9.5	-35.1	-11.8	-10.2	72.7*	65.5*
